From PMC5540273 (PLoS ONE, 2017)

Experiments:
Settings in all cases: concentration: 1 μM, replicates: in singlicate; n = 1
MEK2 = system: T1, MEK2
T1 construct: gene MAP2K2

MEK3 = system: T2, MEK3
T2 construct: gene MAP2K3

MEK4 = system: T3, MEK4
T3 construct: gene MAP2K4

MEK5 = system: T4, MEK5
T4 construct: gene MAP2K5

MEK6 = system: T5, MEK6
T5 construct: gene MAP2K6

MELK = system: MELK
MERTK = system: MERTK
MET = system: MET
MINK = system: T6, MINK
T6 construct: gene MINK1

MKK7 = system: MKK7
MKNK1 = system: MKNK1
MKNK2 = system: MKNK2
MLCK = system: T7, MLCK
T7 construct: gene MYLK3

MLK1 = system: T8, MLK1
T8 construct: gene MAP3K9

MLK2 = system: MLK2
MLK3 = system: MLK3
MRCKA = system: MRCKA
MRCKB = system: T9, MRCKB
T9 construct: gene CDC42BPB

MST1R = system: MST1R
MST1 = system: T10, MST1
T10 construct: gene STK4
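Further: KINOMEscan kinase panel screen.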

| SMILES | %Inh (MEK2) [%] | %Inh (MEK3) [%] | %Inh (MEK4) [%] | %Inh (MEK5) [%] | %Inh (MEK6) [%] | %Inh (MELK) [%] | %Inh (MERTK) [%] | %Inh (MET) [%] | %Inh (MINK) [%] | %Inh (MKK7) [%] | %Inh (MKNK1) [%] | %Inh (MKNK2) [%] | %Inh (MLCK) [%] | %Inh (MLK1) [%] | %Inh (MLK2) [%] | %Inh (MLK3) [%] | %Inh (MRCKA) [%] | %Inh (MRCKB) [%] | %Inh (MST1R) [%] | %Inh (MST1) [%] |
| --- | --- | --- | --- | --- | --- | --- | --- | --- | --- | --- | --- | --- | --- | --- | --- | --- | --- | --- | --- | --- |
| Cc1c(Cn2ccn3c(=O)cc(N4CCOCC4)nc23)cccc1C(F)(F)F [GSK2289044] | 0 | 17 | 9 | 0 | 0 | 21 | 15 | 0 | 1 | 16 | 0 | 0 | 7 | 0 | 0 | 3 | 0 | 0 | 27 | 1 |
| O=C(Nc1ccc2c(c1)OCO2)NC1CCN(c2ccnc(Nc3ccc(F)cc3)n2)C1 (stereo not drawn) [GSK1379724] | 0 | 0 | 28 | 17 | 0 | 0 | 0 | 0 | 0 | 0 | 0 | 3 | 0 | 0 | 0 | 2 | 2 | 16 | 35 | 0 |
| COc1cc2ncnc(Nc3ccc4nc(-c5ccccc5)[nH]c4c3)c2cc1OC.Cl [GW282450] | 0 | 3 | 21 | 90 | 0 | 7 | 0 | 0 | 1 | 0 | 2 | 2 | 0 | 0 | 0 | 33 | 14 | 14 | 26 | 0 |
| CS(=O)(=O)c1ccc(-c2nc3n(c2-c2ccncc2)CCC3)cc1 [SKF-105942] | 0 | 0 | 8 | 15 | 0 | 0 | 24 | 0 | 1 | 0 | 9 | 6 | 0 | 0 | 0 | 1 | 14 | 2 | 19 | 0 |
| Fc1cc(Cl)ccc1Nc1ccnc2cc(-c3ccc(CN4CCCCC4)o3)ccc12 [GW560116] | 100 | 0 | 32 | 83 | 2 | 9 | 0 | 0 | 19 | 0 | 0 | 11 | 0 | 0 | 0 | 0 | 6 | 3 | 16 | 0 |
| Fc1cc(Cl)ccc1Nc1ccnc2cc(I)ccc12 [GW551191] | 0 | 0 | 46 | 75 | 0 | 16 | 30 | 8 | 51 | 0 | 0 | 18 | 2 | 0 | 0 | 0 | 16 | 0 | 82 | 0 |
| Cc1cccc(-c2nc(-c3ccc(S(C)(=O)=O)cc3)sc2-c2ccnc(NCCc3ccccc3)c2)c1 | 7 | 0 | 25 | 0 | 8 | 0 | 0 | 0 | 0 | 0 | 3 | 0 | 0 | 0 | 2 | 0 | 6 | 0 | 28 | 0 |
| Fc1cccc(COc2nnc(-c3ccc4c(c3)CCO4)o2)c1 | 4 | 0 | 0 | 9 | 0 | 19 | 0 | 0 | 1 | 13 | 0 | 0 | 7 | 0 | 19 | 0 | 0 | 1 | 10 | 0 |
| CCn1c(-c2cccnc2O)nc2cnccc21 [SB-736715] | 0 | 14 | 0 | 11 | 0 | 1 | 26 | 0 | 0 | 0 | 17 | 1 | 0 | 0 | 0 | 0 | 4 | 0 | 0 | 0 |
| CC(C)(C)c1ccc(C(=O)Nc2cn3cc(-c4cccnc4)ccc3n2)cc1 | 36 | 13 | 0 | 95.4 | 32 | 33 | 26 | 0 | 52 | 0 | 0 | 26 | 41 | 12 | 43 | 0 | 9 | 0 | 48 | 33 |
| COc1cccc(NC(=O)NC2CCN(c3ccnc(Nc4ccc(F)cc4)n3)C2)c1 (stereo not drawn) [GSK1379721] | 22 | 0 | 26 | 86 | 0 | 8 | 14 | 0 | 0 | 0 | 23 | 0 | 0 | 0 | 0 | 0 | 6 | 0 | 28 | 0 |
| COc1ccccc1CNC(=O)c1cc(C(=O)c2ccccc2C)c[nH]1 [GSK364507] | 0 | 0 | 41 | 36 | 0 | 0 | 0 | 0 | 0 | 0 | 5 | 2 | 9 | 0 | 0 | 0 | 40 | 0 | 36 | 0 |
| COc1cc2nccc(Nc3ccc(NC(=O)c4ccc(C)cc4)c(O)c3)c2cc1OC.Cl [GW440132] | 0 | 0 | 19 | 99.9 | 0 | 0 | 5 | 0 | 0 | 0 | 0 | 5 | 0 | 0 | 0 | 33 | 13 | 8 | 0 | 1 |
| Cn1ccc2ncnc(Oc3cccc(C(=O)Nc4ccccc4)c3)c21 | 23 | 19 | 30 | 14 | 0 | 9 | 0 | 8 | 12 | 21 | 12 | 11 | 13 | 0 | 6 | 12 | 1 | 15 | 11 | 0 |
| Nc1nc(-c2nccs2)c(-c2ccnc3ccccc23)s1 [GW693542] | 0 | 0 | 36 | 45 | 0 | 56 | 22 | 2 | 51 | 0 | 11 | 6 | 0 | 6 | 0 | 0 | 12 | 0 | 33 | 2 |
| Cc1ccccc1-n1cnc2c(N)ncnc21 [SKF-97510] | 0 | 0 | 0 | 0 | 20 | 0 | 7 | 0 | 0 | 0 | 0 | 0 | 0 | 0 | 0 | 1 | 0 | 0 | 0 | 0 |
| Nc1ncnc2[nH]c(-c3ccccc3)nc12 [AH5015] | 0 | 1 | 13 | 50 | 0 | 0 | 0 | 0 | 4 | 0 | 0 | 39 | 0 | 11 | 5 | 4 | 0 | 0 | 3 | 100 |
| Cn1ccc2ncnc(Oc3ccc(Nc4nc5ccccc5[nH]4)cc3)c21 | 0 | 0 | 0 | 11 | 0 | 0 | 8 | 0 | 0 | 0 | 0 | 0 | 0 | 0 | 20 | 0 | 0 | 0 | 18 | 8 |
| CCCc1ccc(S(=O)(=O)NC2CCN(c3ccnc(Nc4ccc(F)cc4)n3)C2)cc1 (stereo not drawn) [GSK1379715] | 0 | 0 | 28 | 0 | 100 | 0 | 0 | 0 | 0 | 0 | 0 | 8 | 0 | 0 | 0 | 0 | 12 | 0 | 7 | 0 |
| COc1ccc(Nc2nccc(-c3cccc(NC(=O)c4cc5cc(F)ccc5[nH]4)c3)n2)cc1 [GSK1229782] | 0 | 22 | 28 | 96.1 | 3 | 10 | 47 | 0 | 55 | 21 | 26 | 0 | 9 | 5 | 20 | 34 | 27 | 2 | 31 | 16 |
| Cc1cc(N2Cc3ccccc3C2)nc(Nc2ccc(S(=O)(=O)N3CCOCC3)cc2)n1.Cl [GSK1669917] | 0 | 0 | 0 | 9 | 0 | 0 | 9 | 0 | 20 | 0 | 0 | 0 | 0 | 0 | 0 | 15 | 1 | 0 | 0 | 0 |
